Experimental data from PubChem BioAssay AID488909 (Broad Institute, 2010).
Measured potencies and affinities stand elsewhere. Results filed as inconclusive are left out. Active and inactive are the calls of the source.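 Rule for the calls: active = fluorescence drops, meaning less fungal growth, with half-maximal dose at most ten times the top valid tested dose; inconclusive = flat curve with 30 to 70% inhibition, or poor fit; inactive = the rest, including compounds that raise the signal.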

Assay: resistant Candida growth with fluconazole co-treatment – CaCi-8 strain, Alamar Blue, dry powder, set 2, dose response (AID 488909)
Conditions: C. albicans CaCi-8 + fluconazole, 48 h; series mostly up to 26 µM; activity change, negative = inhibition: at the top concentration

Structure (SMILES)	activity change, negative = inhibition
Cc1cc(N2CCN(C(=O)c3ccc(Cl)cc3)CC2)c2ccccc2n1	-20.2% (inactive)
COCCC(=O)N1CCN(c2ccnc3cc(Cl)ccc23)CC1	-6.82% (inactive)
N#Cc1ccc(N2CCN(C(=O)c3ccc(Cl)cc3)CC2)nc1	-19.2% (inactive)
Clc1ccc2c(N3CCNCC3)ccnc2c1	8.86% (inactive)
